Reference: PubChem BioAssay AID1347076 (National Center for Advancing Translational Sciences (NCATS), 2019)
The campaign covered roughly 400,000 compounds. About 13,000 (3.2%) were called active. A call without a number means that no potency is given here. Not shown: some 18% with an inconclusive outcome. Calls follow the shape of the dose curve; as a rule, active = well fitted cell-killing curve with a large enough effect; inconclusive = small, poorly fitted or top-dose-only effect, or effect the other way; inactive = flat fitted curve, though single readings scatter. The sample as a whole holds a higher share of actives than the screen did.

test: qHTS assay for MDR1-selective chemotherapeutics: Primary screen using the drug-selected MDR subline cells KB-V1; conditions: KB-V1 MDR cells viability, CellTiter-Glo, 72 h; series mostly up to 46.1 µM; also: nearly all actives have a fitted effect of over 60% in size
In short: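 Cytotoxicity via CellTiter-Glo luminescence after 72 h compound exposure at 37 degrees C. Cells: drug-selected KB-V1 line, DMEM phenol-red free plus 10% FBS. Compounds tested at multiple concentrations; normalized data fitted to concentration-effect curves.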
Potency is read from the fitted curve at half-maximal effect.

Compound | Potency
C=CCn1c(SCCOc2ccc(OC)cc2)nnc1C(NC(=O)c1ccc(OC)cc1)C(C)C (stereo unspecified) | 11.6 µM (active)
COCCCNc1ccn2nc(-c3ccc(CC(C)C)cc3)cc2n1 | inactive
O=S1(=O)C[C@@H](N2CCN(CCO)CC2)[C@H](COCc2ccccc2)N1 | inactive
CCc1ccc(C2CC(=O)c3c([nH]c(C(=O)OCc4ccc(C)cc4)c3C)C2)cc1 (stereo unspecified) | inactive
O=C(CCc1nc(CN2CCN(S(=O)(=O)c3ccc(F)cc3)CC2)no1)N1CCCCC1 | inactive
CN(Cc1c(F)cccc1Cl)C(=O)COC(=O)Cn1cnc2ccccc2c1=O | inactive
O=C(CCl)NNc1nc(-c2ccccc2)c2cc(Cl)ccc2n1 | inactive
Cc1cc(C)n2ncc(C(=O)N3CCCC3)c2n1 | inactive
CCc1ccc(-n2nc(C)c3c(C)cc(=O)n(CC(=O)Nc4ccc(F)cc4C)c32)cc1 | inactive
O=C(NCc1ccc2c(c1)OCO2)c1sccc1Br | inactive
COc1ccc2c(c1)CCc1c(C(=O)Nc3cc(C)ccc3O)noc1-2 | inactive
CC(C)c1ccc(NC(=O)CN(C)S(=O)(=O)c2ccc3c(c2)c(=O)n(C)c(=O)n3C)cc1 | inactive
Cc1cc(N2CCN(S(=O)(=O)c3ccc(C)c(C)c3)CC2)c2ccccc2n1 | 3.26 µM (active)
OC(c1cc(Cl)cc(Cl)c1)c1ncc(-c2ccccc2C(F)(F)F)[nH]1 (stereo unspecified) | inactive
COc1ccc(Br)cc1CN(C)CC(=O)Nc1cc(Cl)cc(Cl)c1 | 7.31 µM (active)
c1ccc(C2c3[nH]c4ccccc4c3CCN2Cc2cccn2-c2cccnc2)nc1 (stereo unspecified) | inactive
CCc1nnc(SCC(=O)Nc2cc(OC)ccc2OC)nc1CC | inactive
CCOC(=O)c1c(-c2cccc(C)c2)csc1NC(=O)c1c(-c2ccccc2)noc1C | 11.6 µM (active)
COc1cc(OC)c(NC(=O)c2nc(-c3ccncc3)no2)cc1Cl | inactive
Cc1ccc(NC(=O)c2ccco2)cc1 | inactive
COC(=O)c1cnn(-c2ccc(C(=O)Nc3ccc(OC(F)(F)F)cc3)cc2)c1N | inactive
C=CCn1c(SCc2c(C)noc2C)nc2sc3c(c2c1=O)CCC(C)C3 (stereo unspecified) | 4.61 µM (active)

Compound | Potency
CN(C)c1nc(Nc2ccc(Cl)c(Cl)c2)nc(N(C)C)n1 | inactive
CC1CCN(c2ccc([N+](=O)[O-])c(SCCO)c2)CC1 | inactive
COc1ccc2c(CNCCc3ccccc3C)c(C(=O)O)n(Cc3ccccc3C)c2c1 | inactive
c1ccc(CNCc2ccc(CNCc3ccccc3)cc2)cc1 | inactive
COc1ccc2c(c1)C(SCC(=O)NCc1ccccc1)CC(C)(C)O2 (stereo unspecified) | inactive
CCN(CCN(C)C)C(=O)c1ccc2nc(C)c(N(C)C(=O)CCc3ccccc3)n2c1 | inactive
CSc1ccc(S(=O)(=O)N2CCC(C(=O)NCCc3ccccc3)CC2)cc1 | inactive
CC(OC(=O)c1ccc([N+](=O)[O-])cc1)C(=O)NCC1CCCCC1 (stereo unspecified) | inactive
CCOC(=O)c1cnc(SCC(=O)Nc2ccccc2C(=O)OC)nc1N | 2.59 µM (active)
COc1ccc(CN2C[C@H]3CON(C)[C@H]3C[C@H]2c2ccc(-c3cccc(F)c3)cc2)cc1 | inactive
O=C(CSc1nc2ccccc2o1)N1CCN(c2ccccc2)CC1 | inactive
N#CCC(=O)N/N=C/c1cn(Cc2ccc3ccccc3c2)c2ccccc12 | inactive
COc1cccc(Cn2cc(/C=N/NC(=O)c3cc(O)cc(O)c3)c3ccccc32)c1 | inactive
O=C(NCc1cccs1)C1CCN(S(=O)(=O)c2ccc3c(c2)OCCO3)CC1 | inactive
O=C(NCC1CCCO1)c1cc2c([nH]c3ccccc32)c(-c2ccc(F)cc2)n1 (stereo unspecified) | 11.6 µM (active)
CNc1cncc(-c2ccc(NS(C)(=O)=O)cc2)n1 | 5.17 µM (active)
O=C(c1cc2c(s1)CCC2)N1CCN(c2ccccc2)CC1 | 20.6 µM (active)
O=C(N/N=C/c1cccc(Br)c1)c1ccc(N2CCCC2=O)cc1 | 16.4 µM (active)
COc1ccc(Br)cc1C(=O)NC(=S)Nc1cc(-c2nc3ccccc3[nH]2)ccc1C | inactive
COC(=O)c1ccc(Cn2c(SCC(=O)N(C)c3ccccc3)nc3ccccc32)cc1 | inactive
CCC(=O)N(CCc1ccccc1)Cc1cc2cc(C)ccc2[nH]c1=O | inactive
COc1ccc(CC(=O)Nc2c3c(nn2-c2cccc(Cl)c2)CS(=O)C3)cc1 (stereo unspecified) | inactive

Compound | Potency
Cc1cccc2cc(CN(Cc3cccs3)C(c3nnnn3C3CCCC3)C(C)C)c(=O)[nH]c12 (stereo unspecified) | inactive
CCC(=O)N1Cc2cc(C(=O)NCc3cccc(F)c3)nc(-c3cccc(C4=CCCC4)c3)c2[C@H]1CCO | inactive
Cc1ccc2sc(N(Cc3cccnc3)C(=O)C3COc4ccccc4O3)nc2c1C (stereo unspecified) | inactive
COc1cccc(CC(=O)N2CCCC(CCC(=O)N3CCN(c4ccccn4)CC3)C2)c1 (stereo unspecified) | inactive
CN(Cc1ccccc1)C(=O)CCS(=O)(=O)c1cc(Br)cc2c1N(C(=O)C1CC1)CC2 | inactive
COc1cc(NS(=O)(=O)c2ccc(NC(C)=O)cc2)cc(OC)c1 | inactive
COc1ccc(CNC(=O)c2ccc(-c3cccnc3)c3ccoc23)cc1OC | 18.4 µM (active)
O=C(Nc1ccc(S(=O)(=O)Nc2ncccn2)cc1)c1cncc(Br)c1 | inactive
CCC(C)C(CO)NC(=O)/C=C/[C@H]1O[C@@H](n2cnc3c(NC(=O)c4ccccc4)ncnc32)[C@H](O)[C@@H]1O (stereo partly specified) | inactive
CCOC(=O)C1CCN(c2ncnc3c2oc2ccc(Br)cc23)CC1 | 20.6 µM (active)
COc1ccc(Br)cc1C1CC(=O)Nc2c1c(C)nn2-c1nc(C)cc(C)n1 (stereo unspecified) | inactive
COc1ccc(-c2csc(C(O)c3cccc(Cl)c3)n2)cn1 (stereo unspecified) | inactive
CCOC(=O)C1CCN(Cc2nnc(-c3cccc(Br)c3)o2)CC1 | inactive
NC(N)=Nc1nc(-c2ccccc2)c2cc(Cl)ccc2n1 | inactive
CCOc1ccc(-c2n[nH]c(=S)n2/N=C/c2cc3c(cc2[N+](=O)[O-])OCO3)cc1 | inactive
CC1=C(C(=O)Nc2ccccc2Cl)C(c2cccs2)n2ncnc2N1 (stereo unspecified) | inactive
CN(Cc1ccccc1)c1ccc(/C=C/c2ccnc3ccccc23)cc1 | inactive
O=C(Nc1ccc(Cl)cc1)Nc1ccc(C(=O)N2CCOCC2)cc1 | inactive
CCCCCOC(=O)NCCOC(=O)Nc1ccc(C(=O)OCC)cc1 | 16.4 µM (active)
O=C(NC1CCCC1)C1c2ccccc2OCC(=O)N1CC(F)(F)F (stereo unspecified) | inactive
CCN(CC)C(=O)CSc1nnc(-c2cccc(OC)c2)o1 | 11.6 µM (active)
COc1ccc(C(=O)NC2CC(C)(C)Cc3c2cnn3-c2ccccc2)c(OC)c1 (stereo unspecified) | inactive
